# Activity calls are given as the source filed them. How the source made its calls: active means hit-call score of the fitted dose curve at least 0.9, where 1 is the maximum; inactive means score below 0.9.
# Read-out: Caspase-3 (Homo sapiens) (UniProt P42574)
# Assay: LTEA_HepaRG_CASP3: Life Technologies and Expression Analysis (LTEA) Assay for cysteine-aspartic acid protease (CASP3) using HepaRG (AID 2283477)
# Settings: mRNA level, 48 h; actives raise or lower the signal
# Procedure: LTEA_HepaRG is a cell based, multiplexed-readout assay that uses HepaRG, a human liver cell line, with measurements taken at 48 hours after chemical dosing on a 96-well plate.LTEA_HepaRG_CASP3 is one of 102 assay component(s) measured in the LTEA HepaRG cell culture assay. It is a marker of Cell proliferation, survival, death.Data from the assay component LTEA_HepaRG_CASP3 was analyzed into 1 endpoint. This assay endpoint, LTEA_HepaRG_CASP3, was analyzed with bidirectional fitting relative to DMSO as the negative control and baseline of activity. Using a type of inducible reporter, measures of mRNA induction for gain or loss-of-signal activity can be used to understand regulation of transcription factor activity. To generalize the intended target to other relatable targets, this assay endpoint is annotated to the protease intended target family, where the subfamily is cysteine protease.
# A total of 1060 chemcials from the ToxCast library were tested in eight-point concentration-response experiments. Cell culture and cytotoxicity assays were conducted at Thermo Fisher Scientific's Custom Services facility (Madison, WI). A single lot of human HepaRG cells (Thermo Fisher Scientific, Frederick, MD) was used for the cell culture experiments. 96-well format collagen type I coated plates of human HepaRG cells were prepared using established methods. Briefly, cryopreserved HepaRG cells were thawed, plated at a density of approximately 100,000 cells/well in HepaRG Thaw, Plate, and General Purpose media (HPRG770, Thermo Fisher Scientific), and incubated for 48 hours. 0.5% DMSO was selected as vehicle control to balance the requisite need of DMSO in HepaRG cultures to maintain differentiation (for example, baseline metabolism, proportions of hepatocytes vs. cholangiocytes), while enabling further hepatic receptor pathway activation (for example, PXR and CAR) in response to chemical exposure. 48 hours after plating, the culture medium was replaced with HepaRG Serum-Free Incudtion Media. Cells were exposed to each test chemical in duplicate and maintained in CO2 incubators for another 48 hours. Chemical plates were thawed to room temperature and 200x concentrations of treatment groups were prepared. 8-point conentration-reponse curves were made with the highest exposure at 100 uM, followed by half-log dilutions, all in 0.5% DMSO. Each test plate contained variouse controls, induction positive controls (1mM phenobarbital), cytotoxicity positive controls ([…] aflatoxin B1), vehicle controls (0.5% DMSO), and total lysis controls (0.5% DMSO). Cell morphology images were taken using an Essen IncuCyte FLR automated microscope, with six 96-well plates imaged in about 24 minutes. Images were captured and exported and JPEG files. Spent culture media was transfered to black-well plates for the LDH assay, and remaining media was sorted at -80 C for later use. Cells were treated with RLT buffer and frozen until shipped for gene expression analysis. Total RNA was isolated from the cell suspension in 75 uL of Buffer RLT (Qiagen, Germantown, MD 20874) by Quintiles/Expression Analysis (Durham, NC) using a custom isolation procedure. Total RNA from each plate well was transferred to a preamplification plate. Fluidigm's 96.96 Dynamic ArrayTM (Fluidigm, Amsterdam, the Netherlands) technology was used for gene expression analyses by quantitative reverse transcription polymerase chain reaction (qRT-PCR, performed by Quintiles/Expression Analysis, Durham, NC)89. Standard TaqManTM Assays (Applied Biosystems/ThermoFisher Scientific, Foster City, CA) were used to assess the expression of 93 genes selected based on their selectivity and sensitivity to important hepatic receptors known to be modulated by environmental chemicals; importance in human hepatocyte functionality; and hepatotoxicity. […]
# Chain of Caspase-3 (Homo sapiens) (P42574 whole entry, looked up): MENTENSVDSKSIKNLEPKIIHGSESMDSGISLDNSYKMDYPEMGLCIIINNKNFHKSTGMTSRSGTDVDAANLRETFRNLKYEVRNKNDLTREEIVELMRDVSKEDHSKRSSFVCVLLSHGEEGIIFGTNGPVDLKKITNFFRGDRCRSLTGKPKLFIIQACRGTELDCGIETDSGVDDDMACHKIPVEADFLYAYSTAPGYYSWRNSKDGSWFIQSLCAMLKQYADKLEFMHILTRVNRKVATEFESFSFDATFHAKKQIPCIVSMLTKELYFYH
SMILES,outcome,AC50
O=C(CCCN1CCC(O)(c2ccc(Cl)cc2)CC1)c1ccc(F)cc1,inactive,–
CC(=O)Nc1ccc(O)cc1,inactive,–
Cc1[nH]nc2c1N=C(c1ccccc1Cl)c1cc([N+](=O)[O-])ccc1N2,inactive,–
CN(Cc1cnc2nc(N)nc(N)c2n1)c1ccc(C(=O)N[C@@H](CCC(=O)O)C(=O)O)cc1,inactive,–
CCCCC=O,inactive,–
O=C(c1ccccc1)c1ccccc1,inactive,–
CCC(C)c1ccccc1O (stereo unspecified),inactive,–
CCCCCCCCCCCCCCC,inactive,–
CCCCc1oc2ccccc2c1C(=O)c1cc(I)c(OCCN(CC)CC)c(I)c1,inactive,–
O=C1NS(=O)(=O)c2ccccc21,inactive,–
CCCCC(CC)C(=O)O (stereo unspecified),inactive,–
CN(C)CCOC(c1ccccc1)c1ccccc1,inactive,–
OCC(CO)(CBr)CBr,inactive,–
N=C(N)c1ccc(OCCCCCOc2ccc(C(=N)N)cc2)cc1,–,69.8 µM (active)
CCCCCCCCCCCCOS(=O)(=O)O,inactive,–
CS(=O)(=O)c1ccc([C@@H](CC2CCCC2)C(=O)Nc2cnccn2)cc1Cl,inactive,–
